PREPL inh = inhibits the human prolyl oligopeptidase-like enzyme. 320,000 compounds, 0.68% hits. Q4J6C6. recombinant PREPL, fluorescence polarization activity-based probe. inhibition, % at 5.96 µM; in the data active = inhibition above about 43%
PME-1 inh = PME-1 (human) inhibition; Q9Y570; AID 2130; inhibition, % at 5.9 µM; 320,000 compounds, 0.53% hits; recombinant PME-1, FP-Rh probe fluorescence polarization;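 active = inhibition above the campaign mean of all compounds plus 3 SD, cut at about 26% in these data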;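 note: competitive labeling of PME-1 active site by serine hydrolase directed probe; inhibitors block probe labeling so polarization falls and inhibition rises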
Target sequence (Q9Y570 whole entry, looked up): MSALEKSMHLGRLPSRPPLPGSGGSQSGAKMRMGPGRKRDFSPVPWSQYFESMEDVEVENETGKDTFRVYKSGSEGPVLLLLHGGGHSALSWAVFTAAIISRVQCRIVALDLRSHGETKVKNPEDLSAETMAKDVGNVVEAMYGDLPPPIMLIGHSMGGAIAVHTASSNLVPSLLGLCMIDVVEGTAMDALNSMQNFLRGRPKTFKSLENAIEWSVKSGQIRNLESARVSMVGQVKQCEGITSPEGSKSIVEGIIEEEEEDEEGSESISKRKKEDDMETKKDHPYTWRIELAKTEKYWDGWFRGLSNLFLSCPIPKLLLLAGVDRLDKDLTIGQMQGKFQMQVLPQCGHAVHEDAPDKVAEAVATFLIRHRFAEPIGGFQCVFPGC
Fam108B inh = counter-screen for RBBP9 inhibitors: inhibitors of mouse Fam108B; 300,000 compounds, 0.33% hits; inhibition, % at 9.51 µM; recombinant Fam108B, FP-Rh probe fluorescence polarization; AID 1947;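 active = inhibition above the screen mean inhibition plus 3 SD, computed separately per campaign, cut at about 18% in these data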;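 note: inhibitors lower polarization as less probe binds the enzyme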
LYPLA1 inh = LYPLA1 (human) inhibition in PME1 counter-screen. AID 2174. recombinant LYPLA1, FP-Rh probe fluorescence polarization. 320,000 compounds, 0.16% hits. O75608. inhibition, % at 5.9 µM;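 active = inhibition above the mean of all tested compounds plus 3 SD, set per campaign, cut at about 14% in these data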;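 note: inhibitors block serine hydrolase probe labeling of LYPLA1 so polarization falls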
LYPLA2 inh = LYPLA2 (human) inhibition in PME1 counter-screen | O95372 | recombinant LYPLA2, FP-Rh probe fluorescence polarization | inhibition, % at 5.9 µM | 320,000 compounds, 0.38% hits | AID 2177;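 active = inhibition above the screen-wide mean plus 3 SD, limit set per campaign, cut at about 26% in these data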
Target sequence (O95372 whole entry, looked up): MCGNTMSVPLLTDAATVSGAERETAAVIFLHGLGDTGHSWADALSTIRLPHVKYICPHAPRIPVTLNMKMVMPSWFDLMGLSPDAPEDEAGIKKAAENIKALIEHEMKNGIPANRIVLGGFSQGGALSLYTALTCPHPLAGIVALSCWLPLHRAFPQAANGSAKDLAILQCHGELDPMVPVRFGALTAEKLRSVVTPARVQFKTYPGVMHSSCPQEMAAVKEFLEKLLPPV
Hits are given with their value; 0 = inactive; - = no result given. This is a sample that favours compounds with a hit; in the whole collection about 1.3% have one here.

SMILES	PREPL inh	PME-1 inh	Fam108B inh	LYPLA1 inh	LYPLA2 inh
O=C1Nc2ccccc2/C1=N\N=C\C1=C(N2CCOCC2)C(=C\c2ccccc2)/CC1	0	31	0	0	0
Cc1ccc(Nc2cc(C)c3c(O)cccc3n2)cc1C	0	31	0	0	0
Cc1ccsc1/C=N/n1c(-c2cc(-c3ccccc3)n[nH]2)n[nH]c1=S	0	35	0	0	0
O=C(O)CN1C(=O)/C(=C\c2cccc(OCc3ccccc3F)c2)SC1=S	0	0	0	0	0
Nc1n[nH]c(C2CC2)c1N=Nc1ccc(Cl)c(Cl)c1	0	31	0	0	0
C/C(=N\Nc1ccccc1C(=O)O)c1ccncc1	0	73	0	0	0
Oc1ccc(/C=C/c2ccc3cccc(O)c3n2)cc1Br	0	31	0	0	0
Nc1cc(=O)[nH]c(SCC(=O)Nc2ccc(N3CCCCC3)cc2)n1	0	-	-	-	-
CC(=O)c1ccc2c(c1)C1C=CCC1C(c1ccc(S(=O)(=O)N3CCOCC3)cc1)N2 (stereo not drawn)	0	0	0	0	0
CC(C)c1ccc2[nH]c(O)c(N=NC(=O)c3ccc(CSc4nncn4C)cc3)c2c1	0	30	0	0	0
Cn1nc(C(=O)NNC(=O)C2CSC3(C)CCC(=O)N23)c2ccccc2c1=O (stereo not drawn)	0	0	0	0	0
COc1cc(/C=N/NC(=O)C(Cc2c[nH]c3ccccc23)NC(=O)OCc2ccccc2)cc([N+](=O)[O-])c1O (stereo not drawn)	0	29	0	0	0
CCOC(=O)c1[nH]c(C)c(C(=O)N2CCN(c3ccc(OC)cc3)CC2)c1C	0	0	0	0	0
Cc1cc(C#N)c(C)c(SCc2[nH]nc3c2C(c2ccccc2)C(C#N)=C(N)O3)n1 (stereo not drawn)	0	0	0	0	0
O=[N+]([O-])c1cccc(N=NN(CCO)c2cccc([N+](=O)[O-])c2)c1	52	0	0	0	0
Oc1ccc(Nc2nc(-c3ccccc3)nc3ccccc23)cc1	0	0	0	0	0
Cc1[nH]c2ccccc2c1CCNC(=O)c1ccc2c(c1[N+](=O)[O-])C(=O)c1ccccc1C2=O	0	30	0	0	0
OC(CNCc1ccccc1)Cn1ccc2ccccc21 (stereo not drawn)	0	0	0	0	0
COc1ccccc1NS(=O)(=O)c1cc(NC(=O)c2cccs2)ccc1N1CCCC1	0	0	0	0	0
COc1ccc(NC(=O)CCC(=O)OCC(=O)c2ccc(Oc3ccc([N+](=O)[O-])cc3)cc2)cc1	0	0	0	0	26
OC(CN1CCNCC1)Cn1ccc2ccccc21 (stereo not drawn)	60	0	0	0	0
Cc1ccc(NC(=S)NC(=O)c2ccc(-c3ccc(Cl)cc3)o2)c(O)c1	0	30	0	0	0
COc1ccc(NC(=O)N2CCN(c3ccc([N+](=O)[O-])cc3)CC2)cc1	0	0	0	0	0
O=C(CN1CCC(c2nc3ccccc3s2)CC1)NCc1cccs1	0	40	0	0	0
Cc1ccc(S(=O)(=O)Nc2cccc(C(=O)NCc3ccccn3)c2)cc1F	0	0	0	0	0
SMILES	PREPL inh	PME-1 inh	Fam108B inh	LYPLA1 inh	LYPLA2 inh
Cc1ccc(-n2[nH]c(C)c(/C=C3/C=Nc4ccccc43)c2=O)cc1C	0	0	0	0	0
COc1ccc(NC(=O)N(C)C[C@H]2Oc3ccc(NS(=O)(=O)c4ccc(F)cc4)cc3C(=O)N([C@H](C)CO)C[C@@H]2C)cc1	0	-	-	-	-
COc1ccc(C(=O)Oc2cccc(/C=N/NC(N)=S)c2)cc1	45	0	0	0	0
O=C1C=C(O)c2c(O)cccc2C1=O	0	0	0	0	0
CSc1ccc(CNCC2CCCO2)cc1 (stereo not drawn)	0	0	0	0	0
COC(=O)c1ccc(Cn2nnc3c(=O)[nH]c(C4CCN(S(=O)(=O)c5ccc(F)cc5)CC4)nc32)cc1	0	36	0	0	0
Cc1cc(C)c2[nH]c(O)c(N=NC(=O)c3cc4c(s3)CCCC4)c2c1	0	26	0	0	0
O=[N+]([O-])c1ccc(N2CCN(C(=S)NCc3ccc(Cl)cc3)CC2)cc1	0	0	0	0	28
CCOc1ccc(NC(=S)NNc2ccnc3cc(Cl)ccc23)cc1	0	38	0	0	0
CC(C)CC(=O)NC(=S)Nc1ccc(NC(=O)c2cccs2)cc1	0	0	0	0	0
O=C(Nc1ccccc1Br)c1cc[n+]([O-])cc1	0	0	0	0	0
O=C(CCl)N(CCc1ccccc1)CCc1ccccc1	0	0	0	0	0
Cc1cc(O)c(NC(=S)NC(=O)c2ccc(-c3ccc(Cl)cc3)o2)cc1C	0	39	0	0	0
COc1cc(/C=N/NC(=O)C(Cc2c[nH]c3ccccc23)NC(=O)OCC(C)C)cc([N+](=O)[O-])c1O (stereo not drawn)	0	0	0	0	0
Oc1ccccc1NCC(O)Cn1ccc2ccccc21 (stereo not drawn)	45	0	0	0	0
O=[N+]([O-])c1ccc(NCCCNS(=O)(=O)c2ccc(Cl)cc2)c(Cl)c1	0	0	0	0	27
O=C1NN(c2ccc(Cl)c(Cl)c2)C(=O)/C1=C/c1cccc(OC(=O)c2cccs2)c1	0	37	0	0	0
COc1cccc(C(C(=O)NCC2CCCO2)N(C(=O)Cn2nnc3ccccc32)c2ccccc2C(C)=O)c1OC (stereo not drawn)	0	0	0	0	0
C=CCNC(=O)C1CCC(=O)N1S(=O)(=O)c1ccc(C)cc1 (stereo not drawn)	0	0	0	0	0
COc1cc(/C=N/NC(=O)c2sc(N)c(C#N)c2C)cc(Br)c1O	0	31	0	0	0
CCn1c(SCC(=O)NCC2CCCO2)nnc1-c1ccc(S(=O)(=O)N2CCN(C)CC2)cc1 (stereo not drawn)	0	0	0	0	0
COc1ccccc1OCc1nnc(SCC(=O)Nc2ccc(N3CCOCC3)cc2)n1C	0	0	0	0	0
O=C(CSc1nnc(SCc2cccc3ccccc23)s1)N/N=C/c1c[nH]c2ccccc12	0	26	34	0	0
O=C(COC(=O)c1cccc(S(=O)(=O)N2CCCC2)c1)NCc1ccccc1	0	0	0	0	0
Cc1ccc(NC(=O)CSCC(=O)NC2=NCCS2)cc1	0	0	-	0	0
SMILES	PREPL inh	PME-1 inh	Fam108B inh	LYPLA1 inh	LYPLA2 inh
C/C(=N\O)c1noc(C)c1C(=O)Nc1nccs1	0	0	0	0	0
Nc1c(C(=O)Nc2ccccc2F)sc2nc(-c3ccco3)ccc12	0	37	0	0	0
Cc1cccc(C(=O)NCc2nnc3c4ccccc4c(-c4ccccc4)nn23)c1	0	0	0	0	0
O=C(CCS(=O)(=O)Cc1ccccc1)N1CCN(c2ccc([N+](=O)[O-])cc2)CC1	0	0	0	0	0
O=C(N=Nc1c(O)[nH]c2ccc([N+](=O)[O-])cc12)c1ccccc1Cl	0	0	0	0	0
O=C(O)c1ccc(N=NNc2cccc([N+](=O)[O-])c2)cc1	0	0	0	0	0
CC(=O)Nc1ccc(OCC(O)Cn2c3ccccc3c3ccccc32)c(C)c1 (stereo not drawn)	45	0	0	0	0

Screening results (PubChem BioAssay)
